Compounds without any hit were thinned out: in the full panel of roughly 83,000, 20% have a hit.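 Testing used 96-well plates and a 48-hour single-concentration exposure. Example: -40 means 40% of the starting cells died.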 Active and inactive are the calls of the source. The calls were made as follows: active = growth percent below 10; inactive = the rest.
What was measured:
Test in all cases: NCI-60 one-dose screen, 48 h (100 = growth as untreated, 0 = no growth, -100 = all killed)
[1] = system: NCI-H23 lung; conditions: 10 µM unless noted
[2] = system: NCI-H226 lung; conditions: 10 µM unless noted
[3] = system: DU-145 prostate; conditions: 10 µM unless noted
[4] = system: MDA-MB-231 breast; conditions: 10 µM unless noted
[5] = system: SF-268 CNS; conditions: 10 µM unless noted
[6] = system: M14 melanoma; conditions: 10 µM unless noted
[7] = system: HCT-15 colon; conditions: 10 µM
[8] = system: HT29 colon; conditions: 10 µM unless noted
[9] = system: PC-3 prostate; conditions: 10 µM unless noted
[10] = system: LOX IMVI melanoma; conditions: 10 µM unless noted
[11] = system: SK-MEL-28 melanoma; conditions: 10 µM unless noted
[12] = system: OVCAR-8 ovarian; conditions: 10 µM unless noted
[13] = system: OVCAR-5 ovarian; conditions: 10 µM unless noted
[14] = system: SK-OV-3 ovarian; conditions: 10 µM unless noted
[15] = system: OVCAR-3 ovarian; conditions: 10 µM unless noted
[16] = system: NCI/ADR-RES ovarian; conditions: 10 µM unless noted
[17] = system: SW-620 colon; conditions: 10 µM unless noted
[18] = system: MCF7 breast; conditions: 10 µM unless noted
[19] = system: KM12 colon; conditions: 10 µM unless noted
[20] = system: UACC-62 melanoma; conditions: 10 µM unless noted

Measured: growth

CCC(CC)(c1ccccc1)C(OC(N)=O)c1ccccc1 (stereo unspecified)
inactive: [1] 79.9% | [2] 81.8% | [3] 98.4% | [4] 94.7% | [5] 93.9% | [6] 83.6% | [7] 80% | [8] 87.7% | [9] 72.3% | [10] 77.8% | [11] 85.4% | [12] 92.5% | [13] 111% | [14] 66.5% | [15] 89% | [16] 79.9% | [17] 81% | [18] 81.9% | [19] 83.8%

CC1(C)N=C(N)N=C(N)N1c1ccc(CCCCc2ccc(S(=O)(=O)F)cc2)cc1
inactive: [1] 39.4% | [2] 36.8% | [3] 31.8% | [4] 46.7% | [5] 30% | [6] 27.6% | [7] 36.8% | [9] 12.5% | [20] 19.8% | [10] 15.2% | [11] 47.7% | [12] 24.3% | [13] 41.2% | [14] 69.1% | [15] 33.2% | [16] 113% | [17] 19.4% | [19] 17.1%
active: [8] 8.88% | [18] 2.82%

CCN(CC)c1ccc(C=C2C(=O)NC(=S)NC2=O)cc1
inactive: [1] 93.4% | [2] 85.5% | [3] 98.8% | [4] 93.7% | [5] 80.1% | [6] 102% | [7] 77.5% | [8] 92.2% | [20] 85.9% | [10] 80% | [11] 103% | [12] 93% | [13] 95.1% | [14] 94.1% | [15] 80.6% | [16] 100% | [17] 77.9% | [18] 60.3% | [19] 96.8%

C=CC(=O)NC(O)C(Cl)(Cl)Cl (stereo unspecified)
inactive: [1] 105% | [2] 112% | [3] 106% | [4] 115% | [5] 104% | [6] 98.2% | [7] 97.1% | [8] 106% | [9] 102% | [20] 101% | [11] 103% | [12] 108% | [13] 107% | [14] 98.2% | [15] 105% | [16] 106% | [17] 111% | [18] 105% | [19] 106%

OB([O][Hg][c]1ccccc1)[O][Hg][c]1ccccc1
inactive: [2] 54.9% | [19] 14.7%
active: [1] -56.2% | [3] -73.5% | [4] -69.8% | [5] -51.2% | [6] -80.9% | [7] -70.3% | [8] -55.8% | [9] -60.4% | [20] -99.1% | [10] -29.2% | [11] -83.2% | [12] -97.1% | [13] -64% | [14] -62.7% | [15] -89.6% | [16] -18.2% | [17] -48.9% | [18] -39.4%

O=[N+]([O-])c1ccc(F)c([N+](=O)[O-])c1F
inactive: [1] 111% | [2] 100% | [3] 115% | [4] 113% | [5] 103% | [7] 116% | [8] 103% | [9] 89.3% | [20] 107% | [10] 102% | [11] 116% | [12] 104% | [13] 107% | [14] 105% | [15] 103% | [16] 109% | [17] 88.2% | [18] 102% | [19] 94.1%

C=CCN1C(=O)C(CC)(CCC(C)C)C(=O)NC1=S (stereo unspecified)
inactive: [1] 105% | [2] 104% | [3] 105% | [4] 108% | [5] 109% | [6] 107% | [7] 105% | [8] 103% | [9] 91.7% | [20] 92.2% | [10] 109% | [11] 104% | [12] 99.4% | [13] 112% | [14] 100% | [15] 113% | [16] 106% | [17] 104% | [18] 107% | [19] 108%

O=C(O)c1nn(Cc2ccc(Cl)cc2)c2ccccc12
inactive: [1] 105% | [2] 101% | [3] 120% | [4] 107% | [5] 109% | [6] 107% | [7] 102% | [8] 118% | [9] 98.7% | [20] 102% | [10] 101% | [11] 119% | [12] 92.7% | [13] 108% | [14] 113% | [15] 132% | [16] 112% | [17] 105% | [18] 99.7% | [19] 109%

From PubChem BioAssay (NCI)
